Rows were chosen to be rich in hits. Some 3.8% of all compounds tested hit in one or more screens of this group.
Smad3 FoxH1 inh – Smad3 (human) transcription factor binding inhibition; TR-FRET Smad3/Dy647-FoxH1 peptide binding, europium anti-His; inhibition, % at 25 µM; actives 0.29% (n = 88,000); AID 630;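 active = compounds that reduce the energy-transfer binding signal between the protein and its labelled peptide by more than half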;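 note: 0% = Smad3 plus labelled peptide maximal FRET and 100% = peptide-only background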
Target sequence (P84022 whole entry, looked up): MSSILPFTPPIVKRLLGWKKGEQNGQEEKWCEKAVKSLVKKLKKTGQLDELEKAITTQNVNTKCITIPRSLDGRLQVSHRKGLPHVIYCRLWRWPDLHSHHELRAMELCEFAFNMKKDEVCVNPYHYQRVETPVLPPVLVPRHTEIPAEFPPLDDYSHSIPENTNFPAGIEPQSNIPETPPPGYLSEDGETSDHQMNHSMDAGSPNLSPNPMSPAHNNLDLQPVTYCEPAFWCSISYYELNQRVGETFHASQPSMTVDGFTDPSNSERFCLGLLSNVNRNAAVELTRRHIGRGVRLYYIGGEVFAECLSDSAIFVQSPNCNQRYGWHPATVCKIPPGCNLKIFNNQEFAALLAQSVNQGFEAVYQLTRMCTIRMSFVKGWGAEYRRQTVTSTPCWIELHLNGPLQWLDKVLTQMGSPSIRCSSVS
Calb biofilm kill – kills Candida albicans biofilms; C. albicans biofilm + clotrimazole, Alamar Blue; AID 834; inhibition, % at 6 µM; actives 0.14% (n = 85,000);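 active = inhibition above 20%; inactive = inhibition below 20%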;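 note: preformed 24 hr biofilms exposed to compound for 48 hr; 0% = biofilm without compound and 100% = blank killed by clotrimazole plus chlorhexidine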
ERa SRC1 pot – ER-alpha (human) coactivator binding potentiation; P03372; TR-FRET ERalpha-LBD/SRC-Cy5 coactivator binding, 2 h; 100 = basal binding, no effect; coactivator binding (% of control), % at 25.6 µM; actives 1.3% (n = 86,000); AID 639; in the data active = activity above about 200%;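 note: binding measured in presence of low estradiol as agonist stimulus; 0% = peptide alone without receptor and 100% = receptor with peptide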
ERb SRC1 inh – ER-beta (human) coactivator binding inhibition | TR-FRET ER-beta LBD / SRC1-Cy5 peptide binding; receptor agonist-loaded with 1 µM estradiol | inhibition, % at 25.6 µM | actives 1.3% (n = 86,000) | AID 633;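 active = compounds whose percent inhibition of the receptor-coactivator binding signal exceeds about 50% in the single-dose screen, limit read from the data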;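 note: 0% = receptor plus peptide wells without compound and 100% = peptide-only wells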
ERa coact inh – ER-alpha (human) coactivator binding inhibition; P03372; TR-FRET ER-alpha LBD / SRC-1 peptide, estradiol-bound; inhibition, % at 25.6 µM; actives 1.7% (n = 86,000); in the data active = inhibition above about 50%;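 note: 0% = receptor plus peptide control and 100% = peptide only without receptor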
An asterisk follows results filed as active; . = no result shown; [ ] = dose if it differs, or a comment.

SMILES	Smad3 FoxH1 inh	Calb biofilm kill	ERa SRC1 pot	ERb SRC1 inh	ERa coact inh
CN(CC(=O)NCCc1ccccc1)S(=O)(=O)c1cccc2nsnc12	.	2.2	.	.	.
CC(C)N(CC(=O)O)CC(=O)O	1.0	.	.	.	.
Cn1c(N)c(C(=O)CSc2nc3ccccc3n2-c2ccccc2)c(=O)n(C)c1=O	19.1	-3.1	231.1*[fluorescence artefact?]	37.5	48.1
CCc1nnc(NC(=O)c2c(O)c3cccc4c3n(c2=O)CC4)s1	24.6	-1.1	103.1	14.3	8.5
c1ccc2c(c1)-c1nc3ccccc3cc1[C@@H]2N1CCOCC1	-8.6	.	.	.	.
Clc1cc2c(c(CSC3=NCN(CC4CC4)CN3)c1)OCOC2	3.9	.	.	.	.
COc1ccc2nc3oc(C(=O)Nc4ccc(OC)c(OC)c4)cc3cc2c1	42.1	3.6	108.3	41.4	63.0*[fluorescence artefact?]
Cc1cc(C)n(CC(O)COc2ccccc2)n1 (centres undefined)	5.5	2.1	100.6	-0.5	53.0*
Cc1cccc(NC(=O)c2c(O)c3cccc4c3n(c2=O)CC4)c1	26.1	10.9	216.6*[fluorescence artefact?]	28.0	34.1
C=CCc1cccc(/C=N/c2ncccc2O)c1O	15.9	-0.4	62.8	57.8*[fluorescence artefact?]	21.5
CCCSc1nc2c(c(=O)[nH]c(=O)n2C)n1Cc1ccc(C)cc1	9.0	8.6	118.9	32.7	67.3*[fluorescence artefact?]
O=C(O)/C(Cc1ccnc2ccccc12)=N\O	-13.7	.	.	.	.
COc1ccccc1C(=O)Nc1ccc2oc(-c3ccc(F)cc3)nc2c1	-15.7	4.5	251.9*	24.7	29.2
O=C(O)C/C=C/CC(=O)O	-7.0	.	.	.	.
Cc1cccn2c(=O)c3cc(C#N)c(=NC(=O)c4ccccc4)n(Cc4ccco4)c3nc12	-12.0	2.1	176.9	41.5	62.5*[fluorescence artefact?]
Cc1oc(-c2ccccc2Cl)cc1-c1nn2c(-c3ccco3)nnc2s1	-4.3	5.4	166.2	52.1*[fluorescence artefact?]	57.8*
Cc1ccccc1Cn1c(=O)n(CCCC(=O)NCc2ccco2)c(=O)c2sccc21	-5.7	8.2	79.6	11.9	2.6
O=C1c2ccccc2NC(c2ccc3c(c2)OCCO3)N1c1ccc2c(c1)OCCO2 (centres undefined)	13.9	3.0	97.0	-0.1	-3.8
Cc1cccc(CSc2nnnn2-c2ccccc2)c1	9.7	3.3	96.0	-22.0	-1.9
OC[C@@H]1O[C@H](n2cnc3c(/C=C(\O)c4ccccc4)ncnc32)[C@H](O)[C@H]1O	1.7	.	.	.	.
CCn1nnc(NC(=O)CSc2ccc(Cl)cc2)n1	0.1	7.8	29.3	81.6*	89.5*
COc1cc(-c2nc(-c3ccc(Br)o3)no2)cc(OC)c1OC	1.9	4.0	114.4	22.3	44.0
CCn1c(CCCNC(=O)c2ccc(F)cc2)nc2ccccc21	-1.1	2.7	269.7*	6.9	-5.3
Cc1cccc(NC(=O)C2CCN(c3nc(C)cc(C)n3)CC2)c1	7.0	1.8	115.4	55.2*[fluorescence artefact?]	0.1
COc1ccc(NC(=O)CSc2nc3c(cc2C#N)CN(C)CC3)cc1	4.5	7.0	33.7	56.5*	93.1*[fluorescence artefact?]
SMILES	Smad3 FoxH1 inh	Calb biofilm kill	ERa SRC1 pot	ERb SRC1 inh	ERa coact inh
O=C(c1cc2ncc(Br)cn2n1)N1CCOCC1	9.4	-0.8	36.4	58.3*	49.0
O=C(NCCCN1CCCC1)c1ccc(CS(=O)(=O)c2ccc(Br)cc2)o1	-3.3	11.6	98.5	-0.2	13.6
CCC(=O)Oc1ccc(C/C(=N\O)c2ccc(O)cc2O)o1	7.9	-1.5	12.6	78.1*[fluorescence artefact?]	69.6*[fluorescence artefact?]
N#Cc1nc(-c2ccc(OCc3ccc(Cl)cc3)cc2)oc1N1CCC(C(N)=O)CC1	-16.4	10.9	102.6	47.0	60.6*[fluorescence artefact?]
O=C(NCc1ccccc1)c1ccc2c(c1)C(=O)N(Cc1ccncc1)C2=O	-4.3	7.3	106.5	-16.7	-1.1
COc1ccc2nc(NCN3C(=O)c4ccccc4C3=O)sc2c1	-27.1	.	.	.	.
CCCNS(=O)(=O)c1ccc(NC(=O)c2cccnc2)cc1	11.6	-1.8	90.2	1.4	-0.6
COc1ccccc1N/C(N)=N/c1nc(CSc2ccc(C)cc2)cc(=O)[nH]1	-4.0	-5.2	257.9*[fluorescence artefact?]	30.4	48.2
O=C1CC[C@](CCc2nc3ccccc3[nH]2)(c2ccccc2)C(=O)N1	2.6	.	.	.	.
N#Cc1c(-c2ccco2)cc(-c2ccccn2)nc1N	11.5	8.5	28.0	63.1*[fluorescence artefact?]	78.0*[fluorescence artefact?]
Oc1ccc(-c2cn3c(n2)SCC3)cc1	12.2	-7.0	113.9	67.2*[fluorescence artefact?]	-7.7
Cn1c(Cn2c(=O)sc3ccccc32)nnc1SCC(=O)Nc1ccc(Cl)cc1	3.3	2.4	230.6*[fluorescence artefact?]	-4.5	-4.2
Cc1cc(C(=O)OCC(=O)NC(=O)NC(C)(C)C)c(C)o1	3.7	6.0	118.5	-10.2	-5.8
Cc1c(Cl)cccc1N(CC(=O)NC1CCCCC1)S(C)(=O)=O	6.9	9.1	86.2	-1.4	1.1
Cc1oc2c(C)c(O)ccc2c(=O)c1-c1cnn(-c2ccccc2)c1	0.6	1.8	181.3	60.1*[fluorescence artefact?]	70.1*[fluorescence artefact?]
COc1ccccc1N=c1oc2c(OC)cccc2cc1C(=O)NCc1ccco1	10.9	3.7	108.6	9.9	5.6
COC(=O)c1[nH]c2ccc(C)cc2c1NC(=O)CN1CCCc2ccccc21	19.3	6.3	72.7	53.7*	77.3*[fluorescence artefact?]
Cn1c(COc2ccccc2)nnc1SCc1nc2ccccc2[nH]1	94.0*	6.1	119.8	0.3	0.8
COc1ccc(C[N+](C)(C)N)cc1OC	-1.6	.	.	.	.
Cc1cc(Cc2c(C)c(C)c(Cc3cc(C)cc(C(C)(C)C)c3O)c(C)c2C)c(O)c(C(C)(C)C)c1	-3.9	.	.	.	.
CCOc1c(Cl)cc(CNCC(C)C)cc1OC	11.2	59.4*	109.1	-10.7	-7.6
COC(=O)c1cc2ccsc2n1CC(=O)Nc1ccc(N(C)C)cc1	7.1	6.0	31.9	28.4	54.9*
CC(C)(C)c1ccc(OCC(=O)O)c(Cl)c1	4.5	.	.	.	.
O=C(N/N=C/c1ccc2c(c1)CCC2)c1ccccc1O	-7.5	.	.	.	.
CCCCOc1ccc(OCCCN2CCOCC2)cc1	-2.5	11.1	117.6	-4.8	0.1
SMILES	Smad3 FoxH1 inh	Calb biofilm kill	ERa SRC1 pot	ERb SRC1 inh	ERa coact inh
Cc1ccc(S(=O)(=O)N2CCC(C(=O)O)(c3ccccc3)CC2)cc1	-5.1	.	.	.	.
Cc1ccc2cc(C#N)c(N3CCCN(S(=O)(=O)c4ccccc4)CC3)nc2c1	-5.6	7.0	349.6*[fluorescence artefact?]	26.8	31.7
COc1ccc2c(c1)n([O-])c1c([n+]2=O)CCC1	-4.4	0.9	65.1	50.9*	20.4
O=[N+]([O-])c1ccc2c(N=Nc3ccc4ccccc4c3O)c(O)cc(S(=O)(=O)O)c2c1	72.0*	.	.	.	.
Cc1cc(N2CCOCC2)nc2ccc(Cc3ccc4nc(N5CCOCC5)cc(C)c4c3)cc12	13.2	.	.	.	.
CCN(C(=O)CN1CCCc2ccccc21)c1c(N)n(Cc2ccccc2)c(=O)[nH]c1=O	-14.0	6.7	105.0	80.3*[fluorescence artefact?]	-10.3
c1ccc(CN2CC[C@@H](CNc3ncnc4ccccc34)C2)cc1	9.8	.	.	.	.
